# Screens deposited in PubChem by National Center for Advancing Translational Sciences (NCATS).
# This is a sample that favours compounds with a hit; in the whole collection about 8.3% have one here.
# HCMV antiviral – qHTS Assay for inhibitors of the human cytomegalovirus (HCMV); HFF cells, HCMV-luciferase reporter, 72 h; active compounds read low; activity change, negative = inhibition, % at 57.5 µM; 4.5% of 410,000 active; AID 1259415, 2018; in the data active = activity change below about -60%; inconclusive = no clear call, values can overlap the other calls; inactive = above about -39%
#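 After 16 h attachment at 37C, HFF cells received test compound and HCMV-luciferase (1 PFU/cell); reporter luminescence read 72 h later, data normalized against buffer-only and known inhibitor Salinomycin.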
# MARV entry inh – qHTS for inhibitors of binding or entry into cells for Marburg Virus. Potency, µM (titrated, usually from 37.8 µM), inactives show at the highest dose activity change, negative = inhibition, actives largely listed as inhibitors. 1.8% of 300,000 active. AID 540276, 2011. Marburg virus pseudotyped entry inhibition, cell reporter; calls by dose curve; tested in HEK293 cells; also: potency is read from the fitted curve at half-maximal effect
# FMDV antiviral – High Throughput Screening for Foot and Mouth Disease Virus Antivirals; AID 1159524, 2015; FMDV antiviral cell-based qHTS; Potency, µM (top dose mostly 57.9 µM), inactives show at the highest dose activity change, negative = inhibition, hits mostly inhibitors; 1.2% of 410,000 active; calls by dose curve; tested in HEK293T cells; also: read-out not given here; potency is read from the fitted curve at half-maximal effect; nearly all actives have a fitted effect of over 45% in size
# HCV inh – qHTS Assay for Inhibitors of Hepatitis C Virus (HCV); Huh7.5.1 HCVcc-Cre infection, luciferase reporter, 44 h; Potency, µM (titrated, usually from 41.8 µM), inactives show at the highest dose activity change, negative = inhibition, usual class: inhibitors; 3.4% of 340,000 active; also: potency is read from the fitted curve at half-maximal effect
#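 Reporter virus HCVcc-Cre (~0.5 moi) infects cells exposed to compound; seeding density 1,000 cells/well with 4 h settling beforehand. Luminescence, 15 sec read, taken 44 h post-infection following a 15 min RT substrate incubation.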
# Lassa entry inh – qHTS for Inhibitors of binding or entry into cells for Lassa Virus | Lassa virus pseudotype entry inhibition, cell reporter | Potency, µM (titrated, usually from 37.9 µM), for the others: top-dose activity change, negative = inhibition, hits mostly inhibitors | 1.2% of 300,000 active | AID 540256, 2011; calls by dose curve; tested in HEK293 cells; also: potency is read from the fitted curve at half-maximal effect; nearly all actives have a fitted effect of over 50% in size
# Giardia FBPA inh – qHTS Assay for Inhibitors of Fructose-1,6-bisphosphate Aldolase from Giardia Lamblia; A8B2U2; 0.71% of 290,000 active; purified Giardia FBPA; Potency, µM (highest dose often 59.6 µM), for the others: at the top dose activity, negative = inhibition, most hits filed as inhibitors; AID 2451, 2010; also: potency is read from the fitted curve at half-maximal effect; nearly all actives have a fitted effect of over 55% in size
# Target sequence (A8B2U2 whole entry, looked up): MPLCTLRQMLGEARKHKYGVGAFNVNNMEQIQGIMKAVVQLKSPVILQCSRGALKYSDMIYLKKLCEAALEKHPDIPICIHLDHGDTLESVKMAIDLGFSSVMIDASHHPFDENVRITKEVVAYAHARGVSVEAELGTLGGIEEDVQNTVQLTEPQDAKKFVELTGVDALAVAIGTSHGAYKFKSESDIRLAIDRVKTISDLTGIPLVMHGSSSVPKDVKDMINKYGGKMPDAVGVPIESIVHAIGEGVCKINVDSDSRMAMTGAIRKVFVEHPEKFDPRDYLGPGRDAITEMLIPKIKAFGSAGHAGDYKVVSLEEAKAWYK
#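 Giardia FBPA (40 nM reagent) was preincubated 10 min at RT with compound (up to 57.5 uM final), then substrate plus GAPDH/TPI/NAD/arsenate coupling system with diaphorase/resazurin was added; resorufin fluorescence (525/598 nm) was read after 20 min.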
# The depositor's hits bear a star; ? = inconclusive; nt = no result given; ! = not active in a repeat; [ ] = another dose, or the depositor's remark. Unless noted, calls follow the shape of the dose curve; as a rule, active = well fitted curve in the direction sought with a large enough effect; inconclusive = small, poorly fitted or top-dose-only effect, or another doubt; inactive = no such curve, though single readings can be large; an effect the other way counts as inactive or inconclusive. % is scaled to controls: 0 for no effect and ±100 for the full control effect.
SMILES,HCMV antiviral,MARV entry inh,FMDV antiviral,HCV inh,Lassa entry inh,Giardia FBPA inh
CCOC(=O)[C@]12Cc3cc(C)ccc3[C@H]1N(C)C(=O)c1cc(OC)ccc12,-109.2*,nt,39.8µM*,nt,nt,nt
COC(=O)C1=CN(Cc2ccc(OC)c(OC)c2)C=C(C(=O)OC)C1c1cccc(F)c1,-1.9,nt,?,?,nt,13.5%
CCOCCCn1c(SCC(=O)Nc2ccc(C)cc2)nc2ccccc2c1=O,?,nt,-6.6%,nt,-2.1%[46.1 µM],nt
O=C1[C@H]2[C@H]3[C@H](O)[C@H](O)C/C(=N/OCc4ccccc4)[C@H]3CC[C@@H]2C(=O)N1C1CCCCC1,nt,-25.4%[14.2 µM],nt,nt,nt,2.7%[12.9 µM]
COCCOC(=O)C1=C(C)NC(SCC(=O)NC(C)(C)C)=C(C#N)C1c1ccco1 (centres undefined),-32.1,8.0%,9.7%,-10.2%,-28.2%,5.7%
CCCc1cc(=O)[nH]c(SCC(=O)Nc2sc3c(c2C#N)CCC(C)C3)n1 (centres undefined),-61.0*,33.2%[46.1 µM],7.4%,-1.8%,-10.0%[46.1 µM],4.4%
Nc1cccc2c1Cc1cc([N+](=O)[O-])ccc1-2,-100.6*,3.7%,54.9%,-15.6%,24.9%,nt
O=S(=O)(c1ccccc1)N1CCC2(CCCN(Cc3cc(C(F)(F)F)cc(C(F)(F)F)c3)C2)CC1,nt,nt,-17.5%,nt,nt,-0.3%
Cc1cccc(OCC(=O)Nc2ccc3c(c2)OCO3)c1C,2.5,0.9%[46.1 µM],0.0%,?,7.2%,-5.5%
CCOC(=O)Cn1nnc(-c2ccc(OCC(C)C)cc2)n1,9.1,2.9%,27.0%,17.5%,10.8%,-0.3%
O=[N+]([O-])c1ccccc1N=NNc1ccccc1,2.2,?,20.9%,?,19.2%[46.1 µM],nt
CCc1cccc(NC(=O)c2cccc3c2C(=O)N(CC2CCCO2)C3)c1 (centres undefined),-30.5,nt,0.0%,11.2µM*,nt,13.8%
CCn1c(=O)c2cc(C(=O)NCc3cc(OC)ccc3OC)sc2c2ccccc21,-19.2,-23.0%[46.1 µM],-10.9%,nt,-26.6%[46.1 µM],nt
CCn1c(=O)c(C(=O)Nc2ncccc2O)c(O)c2ccccc21,54.2,?,-23.8%,-5.7%,24.9%,?
COc1ccc(C(=O)C(C(=O)Nc2c(C)cccc2C)N(C(=O)Cc2ccc([N+](=O)[O-])cc2)c2ccccc2)cc1 (centres undefined),-6.3,nt,nt,nt,nt,nt
CCN1C(=O)c2ccccc2S(=O)(=O)c2ccc(C(=O)NCc3ccc(C)cc3)cc21,5.0,-1.0%[46.1 µM],-3.0%,nt,-14.0%[46.1 µM],nt
CCCCNS(=O)(=O)c1ccc(OCC(=O)N2CCN(Cc3ccc4c(c3)OCO4)CC2)cc1,-83.3*,nt,-20.9%,3.16µM*,nt,nt
COc1cc(C(O)c2nc(C(=O)NCCN3CCOCC3)cs2)cc(OC)c1OC (centres undefined),-18.0,nt,nt,nt,nt,nt
CCOc1ccc(NC(=O)Cc2coc3ccc(C)cc23)cc1,-7.7,-12.4%[46.1 µM],-12.6%,nt,?,nt
CCn1c(=O)c(C(=O)Nc2ccccn2)c(O)c2ccccc21,25.4,12.2%[46.1 µM],-6.3%,15.3%,29.4%[46.1 µM],-5.5%
COc1ccccc1CNC(=O)c1cnc2sccn2c1=O,13.9,nt,-5.3%,10µM*,nt,12.3%
COCCN1C(=O)c2[nH]nc(-c3ccccc3O)c2C1c1ccc(OC)cc1 (centres undefined),-14.8,-4.4%,-9.7%,-4.0%,?,-2.8%
Cc1nc2c(cnn2-c2ccccc2Cl)c(=O)n1-c1ccc(N2CCC(C)CC2)cc1,-63.0*,?,-21.4%,12.6µM*,?,-10.7%
c1ccc(CNc2ncnc3sc4c(c23)CCC4)nc1,-16.7,14.6%,?,-26.2%,-3.0%,-2.9%
COc1ccc(O)c(/C=N/NC(=S)Nc2cccc(S(=O)(=O)N(C)C)c2)c1,26.7,3.66µM*,0.0%,?,4.61µM*,-4.2%
SMILES,HCMV antiviral,MARV entry inh,FMDV antiviral,HCV inh,Lassa entry inh,Giardia FBPA inh
Nc1ncnc2c1ncn2[C@@H]1O[C@H](CNCc2ccc(OCc3ccccc3)cc2)[C@@H](O)[C@H]1O,-27.1,nt,15.9%,3.98µM*,nt,nt
COc1ccc(S[C@]2(c3nc(-c4cccnc4)no3)CC(=O)N[C@@H]2c2ccc(OC)cc2)cc1,23.5,nt,nt,nt,nt,nt
CCOc1ccc(CNC(=O)CCCn2nc(CC)n3c(cc4occc43)c2=O)cc1,-60.0*,nt,-10.5%,?,nt,0.7%
COc1ccc(C(=O)c2c(-c3ccc(OC)cc3)oc3ccc(-c4cc(OC)c(OC)c(OC)c4)cc23)cc1,-15.6,nt,-11.7%,?,nt,nt
CCOC(=O)C1(Cc2ccccc2C(F)(F)F)CCN(Cc2ccc(COC)o2)CC1,?,?,?,8.91µM*,?,-8.9%
CCCOc1ccc(-c2nc3c(c(=O)[nH]c(=O)n3Cc3ccccc3)n2CCO)cc1OCC,55.4,?,-16.1%,?,?,13.5%
COCCNC(=O)/C(=C/c1ccccc1Cl)c1ccccc1,-77.0*,3.2%,0.0%,-1.4%,?,-6.5%
COCCCN1C(=O)c2[nH]nc(-c3ccccc3O)c2C1c1ccc(OCc2ccccc2)cc1 (centres undefined),-95.8*,?,?,nt,?,nt
Cc1cc(C)nc(SCc2ccc(C(=O)N/N=C/c3cccc(O)c3O)cc2)n1,-98.8*,7.31µM*,23.5%,12.6µM*,?,?
CC1(C)C(O)C=C[C@@]2(C)C1CC(=O)O[C@@]1(C)C3=CC(=O)OC(c4ccoc4)[C@]3(C)CCC21 (some centres undefined),nt,nt,-8.3%,nt,nt,4.1%
CCCS(=O)(=O)N1CCN(S(=O)(=O)c2ccccc2[N+](=O)[O-])CC1,-34.6,-11.7%[46.1 µM],-12.4%,-2.6%,?,2.9%
CCCNC(=O)c1cc2c(c(-c3cccc(-c4cc5ccccc5o4)c3)n1)[C@H](CCO)N(C(=O)NC(C)C)C2,-88.4*,nt,?,nt,nt,nt
CN[C@H](CC(C)C)C(=O)N[C@H]1C(=O)N[C@@H](CC(N)=O)C(=O)N[C@H]2C(=O)N[C@H]3C(=O)N[C@H](C(=O)N[C@H](C(=O)O)c4cc(O)cc(O)c4-c4cc3ccc4O)[C@H](O)c3ccc(c(Cl)c3)Oc3cc2cc(c3O[C@@H]2O[C@H](CO)[C@@H](O)[C@H](O)[C@H]2O[C@H]2C[C@](C)(N)[C@H](O)[C@H](C)O2)Oc2ccc(cc2Cl)[C@H]1O,nt,?,nt,nt,nt,2.1%
CCOC(=O)[C@]12Cc3c(cc(OC)c(OC)c3OC)[C@H]1N(C(C)C)C(=O)c1cc(OC)ccc12,-99.6*,nt,14.1µM*,nt,nt,nt
CCc1ccc2oc(C(=O)Nc3cccnc3)c(C)c2c1,nt,nt,26.8%,?,nt,2.5%
CCOC(=O)c1ccc(NC(=O)c2cccc(S(=O)(=O)N3CCOCC3)c2)cc1,-23.1,?,?,3.55µM*,?,-0.9%
COc1ccc(NC(=O)C2CCN(c3cnccn3)CC2)cc1Cl,-60.2*!,?,-9.3%,-9.4%,-9.9%[46.1 µM],-3.0%
